Test results published in the supplement of paper PMC6555819.

Legend:
Test in all cases: PBM binding z-score (relative to random genomic background probes); higher = stronger binding; sequences stand for … in GC…GCGATTGACAGCGTAGAATGAAGG
[1] = tested on: PPARg:RXRa DBDmut IVT, anti-RXR (DBD mutation: RXRa K156A/R161A, NR concentration 270 nM, RXRa partner concentration 90 nM)
Summary of the method: (§1)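 Binding z-scores were set against random background probes. The data came from custom Agilent 4×180K protein-binding microarrays carrying double-stranded probes with 34-nt variable regions, incubated 1 h with ligand-free nuclear receptor dimers. Partner-specific antibodies detected binding, and scanned fluorescence was regression-normalized.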

[2] = tested on: PPARg:RXRa IVT, anti-PPARg (NR concentration 270 nM, RXRa partner concentration 90 nM)
Summary of the method: as §1

[3] = tested on: PPARg DBDmut:RXRa IVT, anti-PPARg (DBD mutation: PPARg1 K132A/R137A, NR concentration 270 nM, RXRa partner concentration 90 nM)
Summary of the method: as §1

[4] = tested on: PPARg DBDmut IVT, anti-PPARg (DBD mutation: PPARg1 K132A/R137A, NR concentration 270 nM)
Summary of the method: as §1

[5] = tested on: PPARg homodimer (NR concentration 180 nM)
Summary of the method: as §1

[6] = tested on: PXR:RXRa (NR concentration 270 nM, RXRa partner concentration 90 nM)
Summary of the method: as §1

[7] = tested on: PXR homodimer (NR concentration 270 nM)
Summary of the method: as §1

[8] = tested on: RARa:RXR (NR concentration 270 nM, RXRa partner concentration 90 nM)
Summary of the method: as §1

[9] = tested on: RARa homodimer (NR concentration 270 nM)
Summary of the method: as §1

[10] = tested on: RARb:RXRa (NR concentration 270 nM, RXRa partner concentration 90 nM)
Summary of the method: as §1

Sequence	PBM binding z-score [1]	PBM binding z-score [2]	PBM binding z-score [3]	PBM binding z-score [4]	PBM binding z-score [5]	PBM binding z-score [6]	PBM binding z-score [7]	PBM binding z-score [8]	PBM binding z-score [9]	PBM binding z-score [10]
CCGACTGGGGCAGAAAGGATACCATACCATCCGG	0.646	0.728	-0.578	-1.57	-0.142	-0.951	-0.394	-1.06	-0.437	0.0733
CCTACTGGGCCATCAGGTCATTGCTATCAACGTT	4.86	4.95	0.318	-0.34	1.02	1.75	0.209	2.17	-0.0297	2.35
TTACCAAGGTGAGCTGAGGTCGTTGAACCAACTC	0.903	1.83	-0.507	-1.13	-0.0477	5.01	0.275	2.19	-0.877	1.79
CTCCAAAGGTCGTGCTCAGGTGAGTATACCAAAC	0.883	1.49	-0.0777	-0.509	2.56	3.53	0.561	4.78	0.196	4.08
ATTTCTAGGTAAAGTTCAGTGAAAGATCGATAGA	4.75	4.3	2.07	2.14	2.58	2.41	2.25	1.36	2.45	2.95
CCTGCTAGGTCAACGGTCAGCTAAAGCAGCTCGC	4.82	4.76	0.645	-0.543	2.2	1.8	-0.372	2.89	0.262	4.45
ATATGTAGGTTACATCCGGGTCATTCAGGCTATG	7.56	7.11	2.58	1.6	2.15	3.62	2.13	3.64	0.928	2.23
CCTACTGAGCCAAAAAGGTCATTGATGCCGATAA	0.522	1.14	-0.507	0.266	3.04	4.49	2.44	4.93	2.61	3.86
CATACTAGGTCAAGGTCAAAGTCGGTTTGTGCCA	7.56	7.98	3.58	0.96	5.3	5.33	2.51	5.37	2.9	4.96
TCATATAGGCAAACAGGTGAAAGTCCGTAAGTTA	2.62	1.42	0.461	0.241	0.782	0.517	0.177	0.939	0.994	0.119
CCGACTTGGGCAGAAAGGTTACCATACCATCCGG	-0.147	-0.369	-0.764	-1.15	0.811	0.592	-0.331	1.16	-0.0756	1.12
CGAACTAGGTCAGAACATGACAGTGAAGGATGAT	6.77	7.31	2.34	1.77	1.17	0.243	-0.286	0.937	0.0136	2.58
TCTTGCAGATCAAAGGTTAAGAAAGCCGAAGCCT	0.914	2.37	0.0487	-1.09	0.464	1.72	-0.464	2.7	-0.444	1.7
AGAATGAGGTTAAGATCAGTGAAACAGAATACAT	2.35	2.8	1.66	0.567	0.498	1	-0.347	1.84	-0.219	1.74
CCGACGGGGGCATAAGGTTACCATAAGCCAGCCC	1.29	2.29	0.647	0.997	1.67	2.75	0.496	3.93	0.379	2.86
AACTCTAGGTAACCAAGTTCAGTGAATGCCGAAC	3.59	2.39	-0.137	0.215	0.0478	1.69	1.29	0.617	0.354	0.858
ACAGACAGGTGATGAAGGGAACTCAGGCTATCAT	0.344	0.145	0.471	-0.0521	0.0738	-0.382	0.482	-0.121	0.0733	0.0899
ACTCGGAGGACAAAGGACAGAGCTACGCCAGTGA	-0.0501	-0.429	-0.346	-1.22	-0.327	-0.688	-0.112	-0.495	-0.7	1.62
GGAACGAGGGCAAGTTGATTGCAGAGTTTGATGG	3.51	2.76	0.164	-0.675	0.268	0.704	0.465	0.608	-0.397	2.69
ACTATTAGTTGACTTAGGGCATCCGATACGACGC	0.311	0.614	1.03	0.574	0.0693	0.114	0.228	0.0202	0.624	0.643
CATACTGGGCCAAAAAGGTCATTGATGCCGATAA	3.46	3.71	0.731	0.232	2.9	4.68	3.77	5.06	2.12	3.82
GATAGAGGGTCAGCTAGAGGCCAGAGTATGGAAA	1.62	2.24	-0.25	-0.22	1.64	2.44	-0.0848	3.7	0.224	3.85
TTACCAAGGTGAGCAGAGGTCGTTGATCCAACTC	0.947	2.49	-0.426	-0.173	0.497	4.23	-0.112	2.23	-0.99	1.99
ATCGCTAGGTAACAAGTTCAGTGAAAGAGAGGAC	-0.0634	0.674	0.226	0.479	0.192	1.13	1.05	0.46	-0.284	1.38
TTACCAAGGTGAGCTGAGGTCGTGGATCCAACTC	1.07	2.05	-0.299	-0.109	-0.369	3.77	-0.246	2.49	-0.727	1.94

Sequence	PBM binding z-score [1]	PBM binding z-score [2]	PBM binding z-score [3]	PBM binding z-score [4]	PBM binding z-score [5]	PBM binding z-score [6]	PBM binding z-score [7]	PBM binding z-score [8]	PBM binding z-score [9]	PBM binding z-score [10]
CGTCCAAGGGCATAGGAGGTCAGTGAAGACAGAT	0.6	2.11	-0.528	-0.863	1.67	4.38	1.16	3	0.923	3.53
TCTCGGAGGACACGAAGGGCAGAGCTTTCCAGAG	1.13	0.0832	-0.999	-0.906	-0.399	-0.198	-0.159	-0.136	-1.15	1.97
ATCGAAAGGTAGTGAGGTGAGTATACAGAAAGGC	-0.75	0.597	0.685	1.02	-0.358	-0.273	0.226	-0.126	0.18	0.322
TCTTGGAGGACACGAAGGTCAGAGCTTTCCAGAG	2.12	2.46	-0.251	-0.635	0.788	1.93	0.605	1.86	-0.208	3.36
GATACAGGGTCAACGCCAGAGTACGCGTATTGAT	3.53	4.25	0.296	0.699	2.98	4.11	0.215	5.05	0.72	4.7
GTACTAAGGTGAATAGGTCGTTGATGAGTAGGCG	2.8	3.12	0.603	0.0798	1.34	1.22	0.545	2.45	1.14	2.62
TCTCCTAGGTCAGTTGGTCAGCTAACGAGCTGCC	2.85	3.32	1.43	0.66	1.05	0.732	-0.3	0.918	0.238	3.52
CCGACTGGGGCAGAACGGTTACCATACCATCCGG	1.2	0.551	-1.28	-1.18	-0.513	-0.96	-0.492	-0.872	-0.367	0.227
AGAACGAGGGCACGCTGAGTTCATAGCAGAGTAG	3.84	3.89	0.826	-0.0454	1.16	5.94	10.4	2.94	-0.449	3.2
AAAACGAGGGCAATGAGTTGATAGCACGGGTGGC	5.04	3.79	1.2	0.681	0.0756	1.86	4.72	0.593	-0.42	2.18
GCTTACGGATCAAAGGTTATAGCATGAATAGAAT	-0.119	1.82	0.708	0.266	0.616	2.38	-0.00589	3.61	0.0862	1.42
GTACCAAGGTGAATAGGTCGTGGATGAGTAGGCG	2.1	2.87	0.27	-0.568	1.84	0.978	-0.029	2.11	0.457	2.09
CGTCAAAGTTCAACTAAGGTAACGCAAAGCACGC	0.641	2.32	0.717	0.408	3.08	5.42	3.81	4.22	1.83	5.15
AGAATGAGGTTATTAAGATCAGGGATTTGCGGTC	3.56	2.51	1.03	0.211	0.911	1.23	0.655	1.64	0.863	1.37
GTGACTGGGGCAAAGCAGGTTACCATAAGGTTGG	4.87	5.02	1.15	0.645	0.994	0.926	-0.0315	1.99	-0.0502	1.14
CCTAGTTGGTCAGGAGGTCACACGCCGGATATGA	1.84	3.74	0.471	-0.188	3.2	4.12	1.31	4.32	1.9	3.71
CCTTACGGGTCACTCCAGGCTATAGCATCGGAGT	2.55	3.11	-0.0425	-0.418	0.988	3.3	-0.213	3.16	0.0642	3.51
CTCGAAAGGTCGTGCTCAGGTAAGTATACCAAAC	0.999	1.78	0.44	-0.41	1.63	3.24	0.482	3.73	0.0606	3.99
CCGTACGGGTCACGAGGTTATAGCACGACGAGCG	2.29	3.93	0.613	-0.38	2.82	4.73	-0.215	6.42	1.17	4.48
TCTTGTAGATCAGCAGGTTAAGGAAGCTGGCCAA	1.63	0.577	-1.02	-0.0477	-0.0347	0.121	-0.363	0.277	-0.25	0.316
ACTAGTTGGTCAGCTGAGATCACACACAATTCGG	0.753	0.741	1.02	0.509	-0.286	0.0807	-0.161	0.321	0.12	0.946
TCTAGCAGGCCACAGGGTCACTCAAGAGGTACGG	1.57	2.41	0.0342	-1.16	1.75	2.71	-0.163	3.42	-0.568	2.63
ATCTCTCGGTAACCAAGTTCAGTGAATGCCGAAC	-0.264	0.594	0.5	0.409	0.702	1.85	1.8	0.427	0.774	0.997
CCCTACGGGTCACTGACAGGTTATAGCATTTGGA	0.759	2.29	-0.15	-0.444	2.79	3.54	0.381	4.28	1.02	4.02
